# Results filed as inconclusive are left out. Calls of active or inactive are those of the source. Rule for the calls, unless noted: active = hit-call score of the fitted dose curve at least 0.9, where 1 is the maximum; inactive = score below 0.9.
# Columns and labels:
# [1] = CEETOX_H295R_OHPROG_noMTC: CeeTox H295R High-throughput Steroidogenesis Assay for OH-Progesterone (OHPROG), maximum tolerated concentration (MTC) filtered results only (AID 2283914); conditions: actives raise or lower the signal
# In short: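 Medium hormone measured by reverse-phase C18 HPLC with positive electrospray MS/MS after MTBE liquid-liquid extraction. Cells had 48 h forskolin (10 uM) prestimulation, then 48 h chemical dosing. Gain or loss of signal fitted relative to DMSO baseline.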
# [2] = CEETOX_H295R_CORTISOL_noMTC: CeeTox H295R High-throughput Steroidogenesis Assay for Cortisol, maximum tolerated concentration (MTC) filtered results only (AID 2283916); conditions: actives raise or lower the signal
# In short: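 H295R human adrenal cells prestimulated 48 h with 10 uM forskolin, then exposed 48 h to chemical in 0.1% DMSO; cortisol in medium quantified by HPLC-MS/MS; bidirectional fit vs DMSO baseline, concentrations not MTT-filtered for MTC.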
# [3] = CEETOX_H295R_CORTIC_noMTC: CeeTox H295R High-throughput Steroidogenesis Assay for Corticosterone (CORTIC), maximum tolerated concentration (MTC) filtered results only (AID 2283917); conditions: actives raise or lower the signal
# In short: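 Corticosterone secreted into the medium was measured by reverse-phase C18 HPLC with tandem MS after MTBE extraction. Cells (H295R) had 48 h forskolin (10 uM) stimulation before 48 h chemical exposure; gain or loss of signal was fitted relative to DMSO.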
# [4] = CEETOX_H295R_DOC_noMTC: CeeTox H295R High-throughput Steroidogenesis Assay for DOC, maximum tolerated concentration (MTC) filtered results only (AID 2283918); conditions: actives raise or lower the signal
# In short: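 H295R cells prestimulated 48 h with 10 uM forskolin, then exposed 48 h to chemical in 0.1% DMSO. 11-Deoxycorticosterone in medium measured by MTBE extraction and HPLC-MS/MS; bidirectional fit vs DMSO, no MTC filter.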
# [5] = CEETOX_H295R_PROG_noMTC: CeeTox H295R High-throughput Steroidogenesis Assay for Progesterone (PROG), maximum tolerated concentration (MTC) filtered results only (AID 2283920); conditions: actives raise or lower the signal
# In short: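 Readout: medium progesterone by MTBE extraction, reverse-phase C18 HPLC, ESI-positive MS/MS. Human H295R cells, 10 uM forskolin pretreatment 48 h, chemical 48 h in 0.1% DMSO. Gain or loss fitted against DMSO baseline.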
# [6] = CEETOX_H295R_ESTRADIOL_noMTC: CeeTox H295R High-throughput Steroidogenesis Assay for Estradiol, maximum tolerated concentration (MTC) filtered results only (AID 2283919); conditions: actives raise or lower the signal
# In short: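 Readout: dansyl-derivatized estradiol quantified by LC-MS/MS in medium from H295R cells dosed 48 h (0.1% DMSO) following 48 h forskolin (10 uM) prestimulation. Gain or loss of signal fitted against DMSO; no MTC filtering applied.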
# [7] = CEETOX_H295R_ESTRONE_noMTC: CeeTox H295R High-throughput Steroidogenesis Assay for Estrone, maximum tolerated concentration (MTC) filtered results only (AID 2283921); conditions: actives raise or lower the signal
# Experimental: CEETOX_H295R is a cell-based, multiplexed-readout assay that uses H295R, a human adrenal gland cell line, with measurements taken at 48 hours after chemical dosing in a 96-well plate.CEETOX_H295R_ESTRONE_noMTC is one of 12 assay component(s) measured or calculated from the CEETOX_H295R assay (11 hormones and 1 viability assay). It is designed to make measurements of hormone induction, a form of inducible reporter, as detected with absorbance signals by HPLC-MS-MS technology. The concentrations for these components have not been pre-filtered for the maximum tolerated concentration (MTC) based on the MTT assay (_noMTC).Data from the assay component CEETOX_H295R_ESTRONE_noMTC was analyzed into 1 assay endpoint. This assay endpoint, CEETOX_H295R_ESTRONE_noMTC, was analyzed with bidirectional fitting relative to DMSO as the negative control and baseline of activity. Using a type of inducible reporter, gain or loss-of-signal activity using HPLC-MS-MS was used to understand synthesis of Estrone in H295R cell line at 48hr of chemical exposure, without filtering concentrations for maximum tolerated concentration (MTC). To generalize the intended target to other relatable targets, this assay endpoint is annotated to the steroid hormone intended target family, where the subfamily is estrogens.
# Cell culture and media preparation procedures were conducted in accordance with OECD Test No. 456 guidelines, with minor modifications. H295R cells (ATCC CRL-2128) were expanded for 5 passages and frozen in batches in liquid nitrogen. […] For steroid quantification, media samples were shipped to OpAns, LLC (Durham, NC) on dry ice, and samples were thawed to room temperature prior to liquid-liquid extraction. […] Steroid hormones were separated by HPLC, eluted using a reverse phase C18 gradient with electrospray positive ionization, followed by quantification by tandem mass spectrometry (MS/MS). Data were acquired on a MassHunter Workstation Acquisition version B03.01 (Agilent Technologies, Inc.) and processed using MassHunter Quantitative Analysis for QQQ. Accuracy was determined for each hormone analyte from 3 standards to determine upper and lower limits of quantification (ULOQ and LLOQ, respectively) using a 7-point standard curve. Precision and accuracy of the extraction and quantification methods were calculated as the percent relative standard deviation (%RSD) of the spiked standards and percent spiked standard recovered, respectively. The goal was to achieve 100% accuracy (i.e., recover all spiked-in standard at quantification with minimal loss during run time) and good precision (i.e., have %RSD <15% to ensure reproducibility). Test medium was removed following chemical exposure, and cell viability was evaluated in the same wells by MTT. […]
# [8] = CEETOX_H295R_ANDR_noMTC: CeeTox H295R High-throughput Steroidogenesis Assay for Androstenedione (ANDR), maximum tolerated concentration (MTC) filtered results only (AID 2283915); conditions: actives raise or lower the signal
# In short: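 Androstenedione secreted into medium was measured by LC-MS/MS after MTBE extraction. Human adrenal H295R cells received 10 uM forskolin for 48 h before 48 h chemical exposure (0.1% DMSO). Gain or loss fitted against DMSO, including concentrations above the MTT-derived MTC.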
# [9] = CEETOX_H295R_TESTO_noMTC: CeeTox H295R High-throughput Steroidogenesis Assay for Testosterone (TESTO), maximum tolerated concentration (MTC) filtered results only (AID 2283924); conditions: actives raise or lower the signal
# In short: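 Medium testosterone, measured by HPLC-MS/MS after liquid-liquid extraction, was fitted in both directions relative to DMSO without MTC filtering. Adrenal H295R cells received 48 h chemical exposure (0.1% DMSO final) after 48 h forskolin (10 uM) prestimulation; viability by MTT.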
# PGR (gene 5241) = PGR (gene 5241) (UniProt P06401); assay: TOX21_PR_BLA_Followup_Agonist_ratio: Tox21 HEK293 Progesterone Receptor (PR) Agonism Beta-lactamase Follow-Up Assay, Ratio (AID 2283933; active = hit-call score of the fitted dose curve at least 0.9, where 1 is the maximum)
# In short: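 Ratio-based beta-lactamase reporter signal after 16 hr compound treatment of PR-UAS-bla HEK293T cells at 37C. Substrate loading lasted 2 hr at room temperature.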
# PGR (gene 5241), sequence (P06401 whole entry, looked up): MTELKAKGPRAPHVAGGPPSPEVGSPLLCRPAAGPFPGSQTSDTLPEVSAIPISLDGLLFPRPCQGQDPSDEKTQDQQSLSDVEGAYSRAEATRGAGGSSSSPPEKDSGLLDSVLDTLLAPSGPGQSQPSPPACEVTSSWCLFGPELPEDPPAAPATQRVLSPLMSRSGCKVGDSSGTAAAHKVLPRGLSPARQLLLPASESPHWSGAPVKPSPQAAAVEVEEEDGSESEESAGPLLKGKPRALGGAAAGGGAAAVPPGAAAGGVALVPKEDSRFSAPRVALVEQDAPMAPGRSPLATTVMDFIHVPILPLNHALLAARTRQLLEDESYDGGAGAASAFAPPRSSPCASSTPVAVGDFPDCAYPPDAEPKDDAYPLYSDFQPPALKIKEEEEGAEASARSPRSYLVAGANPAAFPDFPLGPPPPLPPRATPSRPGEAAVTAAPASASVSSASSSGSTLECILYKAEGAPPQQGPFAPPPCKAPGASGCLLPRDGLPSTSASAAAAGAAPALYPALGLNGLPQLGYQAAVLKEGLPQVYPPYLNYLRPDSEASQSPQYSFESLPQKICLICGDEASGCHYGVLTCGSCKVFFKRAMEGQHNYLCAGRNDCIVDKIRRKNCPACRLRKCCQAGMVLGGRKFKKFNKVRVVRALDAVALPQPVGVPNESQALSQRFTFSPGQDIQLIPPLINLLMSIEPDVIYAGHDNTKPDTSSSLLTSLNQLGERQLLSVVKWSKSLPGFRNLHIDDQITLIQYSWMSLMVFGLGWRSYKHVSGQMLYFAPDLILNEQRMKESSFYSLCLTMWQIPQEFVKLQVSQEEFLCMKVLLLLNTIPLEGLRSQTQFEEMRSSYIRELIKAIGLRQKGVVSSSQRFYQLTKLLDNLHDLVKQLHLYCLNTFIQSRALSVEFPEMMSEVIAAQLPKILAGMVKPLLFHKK
compound,measurement,setting,value
N#Cc1ccc(C2CCCc3cncn32)cc1 (configuration not stated),AC50,[1],2.31 µM (active)
same,AC50,[2],2.52 µM (active)
same,AC50,[3],1.44 µM (active)
same,AC50,[4],1.98 µM (active)
same,outcome,[5],inactive
CCCC=C(C=O)CC,outcome,[1],inactive
same,outcome,[2],inactive
same,outcome,[3],inactive
same,outcome,[4],inactive
same,outcome,[6],inactive
same,outcome,[5],inactive
same,outcome,[7],inactive
COc1ccc(C(=O)/C(Br)=C\C(=O)O)cc1,AC50,[1],58.3 µM (active)
same,AC50,[8],39.2 µM (active)
same,AC50,[2],50 µM (active)
same,AC50,[3],57.8 µM (active)
same,AC50,[4],13.6 µM (active)
same,AC50,[5],8.09 µM (active)
same,AC50,[9],83.6 µM (active)
Oc1ccc(-c2ccccc2)c(Cl)c1,outcome,PGR (gene 5241),inactive
c1ccc2c(c1)[nH]c1ccccc12,outcome,PGR (gene 5241),inactive
N#Cc1ccc(C(c2ccc(C#N)cc2)n2cncn2)cc1,outcome,[1],inactive
same,outcome,[8],inactive
same,AC50,[2],4.92 µM (active)
same,outcome,[3],inactive
same,outcome,[4],inactive
same,AC50,[6],0.0183 µM (active)
same,outcome,[5],inactive
same,AC50,[7],0.0263 µM (active)
same,outcome,[9],inactive
CCCCC1C(=O)N(c2ccccc2)N(c2ccccc2)C1=O,outcome,[2],inactive
same,outcome,[3],inactive
same,outcome,[4],inactive
same,AC50,[5],38.7 µM (active)
same,outcome,[7],inactive
CC(C)c1ccc(O)c(C(C)C)c1,outcome,[1],inactive
same,outcome,[2],inactive
same,AC50,[3],31.2 µM (active)
same,outcome,[4],inactive
same,outcome,[6],inactive
same,outcome,[5],inactive
same,outcome,[7],inactive

# Source: PubChem BioAssay (EPA / NIEHS)
